We go through 34 compounds from PubChem BioAssay (Tox21).

Inconclusive results are not listed. Active and inactive are the calls of the source. Calls follow the shape of the dose curve; as a rule, active = well fitted cell-killing curve with a large enough effect in the repeat runs; inconclusive = weak or mixed curves, or effect the other way; inactive = flat fitted curve, though single readings scatter.
% is scaled to controls: 0 for no effect and ±100 for the full control effect; potency is read from the fitted curve at half-maximal effect.

The test in a line: qHTS assay to identify small molecule agonists of the constitutive androstane receptor (CAR) signaling pathway - cell viability counter screen (AID 1224836). Also: nearly all actives have a fitted effect of over 45% in size. Particulars: HepG2-CYP2B6-hCAR viability, CellTiter-Fluor, 23 h, PK11195 added to every well; series mostly up to 92.4 µM; viability change, negative = cytotoxic: at the top concentration. In short, it runs like this: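 Viability read-out: CellTiter-Fluor fluorescence after 23 h compound exposure at 37 C/5% CO2 in double-stable HepG2-CYP2B6-hCAR cells, with PK11195 present at 0.75 uM final; compounds tested in 15-point titration.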
Consider `CCOC=C(C(=O)OCC)C(=O)OCC`, for which the “viability change, negative = cytotoxic” value is -3.94% (inactive).
`NC(=O)C1CO1` (centres undefined): the “viability change, negative = cytotoxic” value is -0.455% (inactive).
The same measure, in the same setting: with `O=[N+]([O-])c1ccc(CO)cc1` the figure was 1.22% (inactive); with `CCC(=O)OC/C=C(\C)CCC=C(C)C`, -3.38% (inactive).
As to `CCOC(=O)[C@H](O)[C@@H](O)C(=O)OCC`, the “viability change, negative = cytotoxic” value is 1.23% (inactive).
Still for that read-out and setting: with `CC(c1cc(C(C)(C)C)cc(C(C)(C)C)c1O)c1cc(C(C)(C)C)cc(C(C)(C)C)c1O` the figure was 1.79% (inactive).
For the compound `C1=CCCC1`, the “viability change, negative = cytotoxic” value was -17.9% (inactive).
Consider `C=C[Si](C)(C)Cl`, for which the viability change, negative = cytotoxic was -0.0044% [at 8.39 µM] (inactive).
On the same count and under the same terms, with `N#CCCOCCC#N` the figure was 6.29% (inactive).
With `CCCCCCCCCCCCS(=O)(=O)Cl`, the viability change, negative = cytotoxic is 14.3% [at 19 µM] (inactive).
With `CC1(C)[C@H](C(=O)OCc2cccc(Oc3ccccc3)c2)[C@@H]1C=C(Cl)Cl`, the “viability change, negative = cytotoxic” value was 4.85% (inactive).
Still for that read-out and setting: with `O=C(CCN1CCC(c2ccccc2)C1)c1ccc2c(c1)OCCO2` (centres undefined) the figure was -10.3% [at 42.5 µM] (inactive); with `O=C(O)C[C@H](O)C[C@H](O)/C=C/c1c(C2CC2)nc2ccccc2c1-c1ccc(F)cc1`, -13.2% [at 19 µM] (inactive).
On the same count and under the same terms, with `CC(C)=NNC(N)=S` the figure was -25.4% (inactive); with `NC(=O)c1ccccc1Cl`, 2.67% (inactive).
Turning to `CC(C)(C)C1=CC(=O)C(C(C)(C)C)=CC1=O`, the “viability change, negative = cytotoxic” value is -0.954% [at 42.5 µM] (inactive).
Still for that read-out and setting: with `O=C1OC(=O)c2cc(-c3ccc4c(c3)C(=O)OC4=O)ccc21` the figure was 1.11% (inactive); with `CC(C)=CCC[C@H](C)CC=O`, -3.35% (inactive).
Turning to `CCNc1nc(NC(C)(C)C)nc(OC)n1`, the “viability change, negative = cytotoxic” value was -2.36% (inactive).
Same read-out and setting: with `CN(C/C=C/c1ccccc1)Cc1cccc2ccccc12` the figure was 0.155% [at 42.5 µM] (inactive); with `CSc1ccc(O)cc1C`, 0.521% (inactive).
For the compound `COc1ccc(OC)c(N=Nc2c(O)ccc3ccccc23)c1`, the Potency was 30.6 µM (active).
On to `CO[Si](OC)(c1ccccc1)c1ccccc1`, for which the “viability change, negative = cytotoxic” value was -8.97% (inactive).
Still for that read-out and setting: with `COc1c(Br)cc(Br)c(C)c1Br` the figure was -2.56% (inactive); with `C=CC(=O)O[C@H]1C[C@@H]2CC[C@@]1(C)C2(C)C`, 4.47% (inactive); with `C=CC(C)(C)O`, 1.44% (inactive).
On to `Oc1ccc2c(c1)CCC2`, for which the “viability change, negative = cytotoxic” value is 2.05% (inactive).
On the same count and under the same terms, with `C=CC(=O)OCC(Br)CBr` (centres undefined) the figure was 1.06% (inactive).
As to `C1CCSC1`, the “viability change, negative = cytotoxic” value is 4.26% (inactive).
On to `CC1CCC(C(C)(C)O)CC1` (centres undefined), for which the “viability change, negative = cytotoxic” value was -8.76% (inactive).
The same measure, in the same setting: with `Cc1ccc(C=O)cc1` the figure was 2.37% [at 42.5 µM] (inactive).
On the same count and under the same terms, with `CC(O)(c1ccc(Cl)cc1)c1ccc(Cl)cc1` the figure was -15.8% (inactive).
For `Cc1ccc(S(=O)(=O)C(I)I)cc1`, the Potency was 48.6 µM (active).
For `COc1cc(C(C)C)ccc1C`, the viability change, negative = cytotoxic was 2.67% [at 19 µM] (inactive).
